The whole screen tested about 330,000 compounds, of which about 4,100 (1.2%) were called active. Rule as the data show it: active = inhibition above about 50%; inactive = the rest. The full list was thinned out, with actives kept by preference.
What follows are molecules tested against Sentrin-specific protease 8 (Homo sapiens) (UniProt Q96LD8) (assay: SENP8 protease inhibitors, primary screen, biochemical, luminescence (AID 2540)). Details: purified SENP8, Z-RLRGG-aminoluciferin cleavage, at 10 µM, active compounds read high.
Sentrin-specific protease 8 (Homo sapiens), sequence (Q96LD8 whole entry, looked up): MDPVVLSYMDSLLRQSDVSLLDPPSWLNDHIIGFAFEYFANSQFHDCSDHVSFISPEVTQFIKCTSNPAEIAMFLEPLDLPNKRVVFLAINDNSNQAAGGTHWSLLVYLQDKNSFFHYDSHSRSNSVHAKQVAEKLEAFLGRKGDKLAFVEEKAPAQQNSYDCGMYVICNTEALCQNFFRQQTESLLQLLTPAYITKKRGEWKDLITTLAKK
`CCn1c(SCC(=O)NC2CC2)nnc1-c1ccccc1OC` was tested, and the inhibition was -9.1% (inactive). `COc1ccc(NC(=O)Nc2cccc3cccnc23)cc1` was tested, and the inhibition was 81% (active). `CC[N+](C)(CC)CCC[n+]1c(-c2ccccc2)c2cc(N)ccc2c2ccc(N)cc21` was tested, and the inhibition was 96.5% (active). In the case of `CC(OC(=O)c1cc2ccccc2[nH]1)C(=O)N(C)c1ccccc1` (centres undefined), the inhibition is reported as -8.47% (inactive). In the case of `Cn1cc(-c2ccccc2)cc(C#N)c1=O`, the inhibition is reported as 3.36% (inactive). `COc1ccc(CCNC(=O)C2CCCN2C(=O)Nc2ccccc2)cc1OC` (centres undefined) was tested, and the inhibition was -4.97% (inactive). With `O=C(C1CCN(C2CCN(Cc3ccc4cc(F)ccc4n3)CC2)CC1)N1CCCC1` the inhibition was -5.41% (inactive). With `CCN(CC)CCn1c2c(c(SCC(=O)Nc3nc4ccccc4s3)nc1=O)CCCC2` the inhibition was 3.66% (inactive). With `Cc1ccc(NC(=O)CSCC(=O)Nc2sccc2C#N)cc1` the inhibition was 10.4% (inactive). With `Cc1nc2ccc(C(=O)N/N=C/c3ccc(O)cc3)cc2[nH]1` the inhibition was -3.65% (inactive). With `CC12CCC(C(=O)N(CCC#N)CCC#N)(CC1=O)C2(C)C` (centres undefined) the inhibition was -1.58% (inactive). `COc1ccc(C2=NOC(COC(=O)c3ccc4ccccc4n3)C2)cc1` (centres undefined) was tested, and the inhibition was -6.73% (inactive). In the case of `COCCN(CCOC)S(=O)(=O)NC[C@H]1O[C@@H](n2cnc3c(N)ncnc32)[C@H](O)[C@@H]1O`, the inhibition is reported as 3.39% (inactive). In the case of `COc1ccc(NS(=O)(=O)c2cc(C(=O)Nc3ccccc3C(=O)O)ccc2C)cc1`, the inhibition is reported as -12.1% (inactive). With `COc1ccc(Br)cc1CN(C)CC(=O)Nc1cc([N+](=O)[O-])ccc1OC` the inhibition was -6.64% (inactive). In the case of `Nc1nonc1-c1noc(-c2ccc(Br)o2)n1`, the inhibition is reported as -7.25% (inactive). `CNC(=S)Nc1ccc([N+](=O)[O-])cc1` was tested, and the inhibition was -4.02% (inactive). `Cc1c(-c2ccccc2)n[nH]c1C(=O)N=Nc1c(O)[nH]c2ccccc12` was tested, and the inhibition was 21.6% (inactive). In the case of `CCCCCN(C(=O)CCC(=O)OCCOc1ccc(OC)cc1)c1c(N)n(CCCC)c(=O)[nH]c1=O`, the inhibition is reported as 6.98% (inactive). `CC1(c2ccc3ccccc3c2)NC(=O)NC1=O` (centres undefined) was tested, and the inhibition was -0.811% (inactive). For `C(=N\Nc1ccc2ccccc2n1)/c1ccc2c(c1)OCO2`, the inhibition was 93.1% (active). With `CC(=O)c1cc2c(cc1NC(=O)CN1CCCCCC1)OCO2` the inhibition was 6.92% (inactive). In the case of `CCn1c(CC(=O)Nc2ccccc2)nnc1SCC(=O)N1CCOCC1`, the inhibition is reported as 3.84% (inactive). With `COc1ccc2c(c1OC)C(=O)OC2Nc1nc(-c2ccccc2)cs1` (centres undefined) the inhibition was 1.85% (inactive). With `Cc1cc(O)cc(O)c1C(=O)Cc1cnn(-c2ccccc2)c1` the inhibition was -5.32% (inactive). `COc1ccc(-c2noc(CNC(=O)C(C)Oc3ccccc3)n2)cc1` (centres undefined) was tested, and the inhibition was -0.358% (inactive). In the case of `COc1cccc(Nc2nc(N)c([N+](=O)[O-])c(NCc3ccco3)n2)c1`, the inhibition is reported as -2.27% (inactive). With `Cc1cc(=O)n2[nH]c(-c3cccc(Cl)c3)cc2n1` the inhibition was -14% (inactive). With `Cc1ccc(N/C=C/C(=O)c2ccccc2)cc1C` the inhibition was 88.8% (active). For `O=C(Nc1c2c(nn1-c1ccccc1)CS(=O)(=O)C2)C1CCCC1`, the inhibition was -3.98% (inactive). In the case of `O=C(NC(Nc1nc2ccc([N+](=O)[O-])cc2s1)(C(F)(F)F)C(F)(F)F)c1ccccc1`, the inhibition is reported as -0.974% (inactive). In the case of `O=C(Nc1ccc2ccccc2c1)/C(=C\c1ccc2c(c1)OCO2)NC(=O)c1ccco1`, the inhibition is reported as 10.3% (inactive). `COc1ccc(-c2nc(-c3ccccc3)no2)c(OC)c1` was tested, and the inhibition was 98% (active). With `CCc1cc(CNC(=O)CC2C(=O)NCCN2CC2CCCCC2)on1` (centres undefined) the inhibition was -2.78% (inactive). For `COc1ccc(N(CC(=O)NC2CCCC2)C(=O)CS(=O)CC(=O)Nc2ccc3c(c2)OCO3)cc1` (centres undefined), the inhibition was -16.6% (inactive). With `Brc1ccc(-c2noc(-c3ccccc3)n2)o1` the inhibition was 73% (active). `CC(=O)c1ccc(OCCCC(=O)Nc2ccc(C)c(S(=O)(=O)N3CCOCC3)c2)cc1` was tested, and the inhibition was 8.63% (inactive). With `O=C(Nc1ccccc1C(F)(F)F)N1CCCC1c1cccnc1` (centres undefined) the inhibition was 1.35% (inactive). For `CCN(C(=O)COc1cccnc1[N+](=O)[O-])C1CCS(=O)(=O)C1` (centres undefined), the inhibition was 1.37% (inactive). For `CC(Sc1nncn1C)C(=O)NCCC1=CCCCC1` (centres undefined), the inhibition was 5.55% (inactive). With `O=C(Nc1ccc(C2CC2(Cl)Cl)cc1)c1cccc([N+](=O)[O-])c1` (centres undefined) the inhibition was 50.5% (active). With `COc1ccc(NC(=O)CN(C)C(=O)Cc2coc3cc(C)c(C)cc23)cc1` the inhibition was -3.13% (inactive). In the case of `Cn1c(-c2ccco2)nc2cc3ccccc3cc21`, the inhibition is reported as 94.4% (active). `Cc1ccc(Nc2nc(Cl)c(C=O)s2)cc1` was tested, and the inhibition was 67.8% (active). `CN(CC(=O)NC1CCCC1)S(=O)(=O)c1cnc[nH]1` was tested, and the inhibition was -8.57% (inactive). `C=CCn1c(C)cc(C2=NNC(=NCC)SC2)c1C` was tested, and the inhibition was 91.5% (active). `O=c1[nH]c(CN2CCOCC2)nc2scc(-c3ccccc3)c12` was tested, and the inhibition was 1.83% (inactive). For `CCCCN1Cc2c(nc3cc(-c4ccccc4)[nH]n3c2=O)C1=O`, the inhibition was 1.85% (inactive). In the case of `O=C(Nc1nc2ccccc2s1)c1ccc2c(c1)OCO2`, the inhibition is reported as 94.1% (active). In the case of `Cc1cccc(NS(=O)(=O)c2ccc(C)c(C(=O)NCC(c3ccccc3)N(C)C)c2)c1` (centres undefined), the inhibition is reported as 8.98% (inactive). With `O=C1c2ccccc2C(=O)N1Cc1cc(-c2ccccc2Cl)no1` the inhibition was 2.3% (inactive). In the case of `CCCOc1ccc(CNC(=O)C2CCN(c3nn4c(=O)cc(C)nc4s3)CC2)cc1`, the inhibition is reported as 7.56% (inactive). `Cc1cc(C(F)(F)F)nn1CC(=O)N1CCCC1` was tested, and the inhibition was -6.86% (inactive). `CC(C)(C)OC(=O)C[C@@H]1C/C=C\C[C@H](CC(=O)N[C@@H](CO)Cc2ccccc2)C(=O)N[C@H](Cc2ccccc2)COC1=O` was tested, and the inhibition was -7.09% (inactive). With `CCOCC(=O)Nc1ncc(S(=O)(=O)c2ccc([N+](=O)[O-])cc2)s1` the inhibition was 1.6% (inactive). `O=C(c1ccc(F)cc1)n1c(=S)nc2ccccn21` was tested, and the inhibition was 64.1% (active). `O=C(COC(=O)c1ccccn1)NNC(=O)c1ccc([N+](=O)[O-])cc1` was tested, and the inhibition was -16.2% (inactive). With `COc1ccc(NC(=O)CNc2cc(S(=O)(=O)N3CCOCC3)ccc2N2CCOCC2)c(OC)c1` the inhibition was 7.93% (inactive). In the case of `CCN(C(=O)CSc1nnc(-c2ccncc2)o1)c1ccccc1`, the inhibition is reported as -5.88% (inactive). `Cc1nnc(SCc2ccc(C(=O)c3ccc(Cl)cc3)o2)n1-c1ccccc1` was tested, and the inhibition was -8.59% (inactive). `Cc1ccccc1Nc1nc(N)nc(COC(=O)CCC(=O)c2ccc(F)cc2)n1` was tested, and the inhibition was -5.5% (inactive). `COC(=O)c1c(NC(=O)c2ccccc2F)sc2c1C(C(=O)OC)CC2` (centres undefined) was tested, and the inhibition was -3.54% (inactive). `CCCC(C(=O)n1nc(C)cc1C)C(NS(=O)(=O)c1ccc(C)cc1)c1ccccc1` (centres undefined) was tested, and the inhibition was -2.3% (inactive). For `O=c1[nH]c(CCl)nc2cc(-c3ccc(Cl)cc3)sc12`, the inhibition was 90.6% (active).
